Where “and” joins values, the source holds several entries; their conditions need not be identical. Identical values can stand only once. Inconclusive results are not listed. Entries that show only a call come without a potency. The source holds several records for some structures; these can differ, active in one and inactive in another. Calls of active or inactive are those of the source. Calls come from the whole dose curve; as a rule, active = well fitted curve in the direction sought with a large enough effect in the repeat runs; inconclusive = weak or mixed curves; inactive = no such curve, though single readings can be large; an effect the other way counts as inactive or inconclusive.
Key:
[1] = Caspase-3/7 induction in HepG2 cells by small molecules, qHTS assay (AID 1346978); note: nearly all actives have a fitted effect of over 15% in size; note: potency is the fitted concentration of half-maximal effect
How it was run: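 Caspase-3/7 induction was measured by Caspase-Glo 3/7 luminescence (30 min, room temperature) after a 17 hr compound exposure of wild-type HepG2 cells seeded at 2,000 per well and pre-incubated 5 hr.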

[2] = Caspase-3/7 induction in CHO-K1 cells by small molecules, qHTS cell viability counter screen (AID 1346979); note: nearly all actives have a fitted effect of over 35% in size; note: potency is the fitted concentration of half-maximal effect
How it was run: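 Cytotoxicity counter screen run in parallel with the caspase-3/7 assay: CHO-K1 cells, 16hr compound treatment at 37C, then CellTiter-Fluor for 1hr before fluorescence reading.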

[3] = Caspase-3/7 induction in CHO-K1 cells by small molecules, qHTS assay (AID 1346980); note: nearly all actives have a fitted effect of over 15% in size
How it was run: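 Luminescent Caspase-Glo 3/7 read (30min, room temperature) quantified apoptosis induction. Cells were wild-type CHO-K1, treated with compound for 17hr at 37 C and 5% CO2.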

[4] = Caspase-3/7 induction in HepG2 cells by small molecules, qHTS cell viability counter screen (AID 1346981); note: nearly all actives have a fitted effect of over 30% in size; note: potency is the fitted concentration of half-maximal effect
How it was run: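 The parent HepG2 line is plated at 2,000 cells per well and rested 5 hr before compound pinning from DMSO stocks. Following a 16-hr treatment at 37 C, a fluorogenic live-cell substrate (CellTiter-Fluor) reports viability after 1 hr.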

[5] = biological target: Nuclear receptor subfamily 1 group I member 2 (Homo sapiens) (UniProt O75469); assay: Human pregnane X receptor (PXR) small molecule agonists, qHTS assay (AID 1346982); note: nearly all actives have a fitted effect of over 35% in size; note: potency is the fitted concentration of half-maximal effect
Chain of Nuclear receptor subfamily 1 group I member 2 (Homo sapiens) (O75469 whole entry, looked up): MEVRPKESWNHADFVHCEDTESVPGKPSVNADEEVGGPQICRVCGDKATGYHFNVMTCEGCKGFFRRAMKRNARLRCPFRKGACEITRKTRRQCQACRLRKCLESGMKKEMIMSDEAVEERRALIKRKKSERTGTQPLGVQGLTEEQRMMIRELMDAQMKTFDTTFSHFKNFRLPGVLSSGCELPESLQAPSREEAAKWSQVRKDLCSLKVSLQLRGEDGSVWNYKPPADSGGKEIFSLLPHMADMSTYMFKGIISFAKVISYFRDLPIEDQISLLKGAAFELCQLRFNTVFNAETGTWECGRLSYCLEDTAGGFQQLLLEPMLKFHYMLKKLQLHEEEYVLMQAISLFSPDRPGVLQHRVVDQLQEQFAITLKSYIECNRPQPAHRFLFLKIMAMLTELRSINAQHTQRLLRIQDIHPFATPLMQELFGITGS
How it was run: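 After plating in 5% charcoal-stripped FBS and a 5 hr rest, PXR-Luc HepG2 cells received compounds in DMSO. Following 24 hr at 37 C, ONE-Glo was added and light output read.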

[6] = biological target: Cytochrome P450 2D6 (Homo sapiens) (UniProt P10635); assay: Cytochrome P450 Family 2 Subfamily D Member 6 (CYP2D6) small molecule antagonists: luciferase reporter qHTS assay (AID 1671196); note: nearly all actives have a fitted effect of over 50% in size; note: potency is the fitted concentration of half-maximal effect
Chain of Cytochrome P450 2D6 (Homo sapiens) (P10635 whole entry, looked up): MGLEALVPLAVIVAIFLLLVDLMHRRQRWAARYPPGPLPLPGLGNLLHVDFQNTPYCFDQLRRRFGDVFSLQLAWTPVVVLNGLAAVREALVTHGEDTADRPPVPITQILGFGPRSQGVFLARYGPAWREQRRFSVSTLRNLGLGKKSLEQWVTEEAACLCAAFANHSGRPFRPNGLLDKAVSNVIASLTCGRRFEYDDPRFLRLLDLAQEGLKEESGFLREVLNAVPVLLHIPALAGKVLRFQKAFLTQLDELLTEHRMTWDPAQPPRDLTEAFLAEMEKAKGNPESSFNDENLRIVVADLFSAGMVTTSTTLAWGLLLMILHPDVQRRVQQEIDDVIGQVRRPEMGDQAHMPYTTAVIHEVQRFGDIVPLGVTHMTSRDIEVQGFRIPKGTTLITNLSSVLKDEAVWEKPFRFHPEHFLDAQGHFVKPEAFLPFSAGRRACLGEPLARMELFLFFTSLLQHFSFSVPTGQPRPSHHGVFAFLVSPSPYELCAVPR
How it was run: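 Quantitative HTS of Tox21 chemicals against CYP2D6 using a luminescent proluciferin substrate. After NADPH addition, 1 h room-temperature reaction; luminescence recorded 20 min post detection reagent.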

[7] = biological target: Cytochrome P450 2C19 (Homo sapiens) (UniProt P33261); assay: Cytochrome P450 Family 2 Subfamily C Member 19 (CYP2C19) small molecule antagonists: luciferase reporter qHTS assay (AID 1671197); note: nearly all actives have a fitted effect of over 65% in size; note: potency is the fitted concentration of half-maximal effect
Chain of Cytochrome P450 2C19 (Homo sapiens) (P33261 whole entry, looked up): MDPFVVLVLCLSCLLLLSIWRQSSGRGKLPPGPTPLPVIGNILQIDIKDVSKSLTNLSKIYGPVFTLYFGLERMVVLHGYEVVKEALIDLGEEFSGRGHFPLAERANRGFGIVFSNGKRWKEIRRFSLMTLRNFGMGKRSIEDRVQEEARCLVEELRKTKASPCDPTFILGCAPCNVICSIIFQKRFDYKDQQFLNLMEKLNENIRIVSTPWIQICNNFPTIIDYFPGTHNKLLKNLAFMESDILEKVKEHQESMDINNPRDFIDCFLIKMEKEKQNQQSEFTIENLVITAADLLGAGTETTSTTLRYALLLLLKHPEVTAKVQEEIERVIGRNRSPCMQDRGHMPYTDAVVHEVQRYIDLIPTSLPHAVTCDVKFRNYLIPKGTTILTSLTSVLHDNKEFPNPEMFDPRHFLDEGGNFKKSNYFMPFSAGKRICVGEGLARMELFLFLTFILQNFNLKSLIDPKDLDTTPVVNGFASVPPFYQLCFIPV
How it was run: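 CYP2C19 P450-Glo, 1536-well qHTS. Cpd + enzyme/proluciferin substrate 10 min RT; + NADPH regen, 37C 1 h; stop with luciferin detection reagent, 20 min RT, luminescence (RLU). Pos ctrl ketoconazole.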

[8] = biological target: Cytochrome P450 2C9 (Homo sapiens) (UniProt P11712); assay: Cytochrome P450 Family 2 Subfamily C Member 9 (CYP2C9) small molecule antagonists: luciferase reporter qHTS assay (AID 1671198); note: nearly all actives have a fitted effect of over 50% in size; note: potency is the fitted concentration of half-maximal effect
Chain of Cytochrome P450 2C9 (Homo sapiens) (P11712 whole entry, looked up): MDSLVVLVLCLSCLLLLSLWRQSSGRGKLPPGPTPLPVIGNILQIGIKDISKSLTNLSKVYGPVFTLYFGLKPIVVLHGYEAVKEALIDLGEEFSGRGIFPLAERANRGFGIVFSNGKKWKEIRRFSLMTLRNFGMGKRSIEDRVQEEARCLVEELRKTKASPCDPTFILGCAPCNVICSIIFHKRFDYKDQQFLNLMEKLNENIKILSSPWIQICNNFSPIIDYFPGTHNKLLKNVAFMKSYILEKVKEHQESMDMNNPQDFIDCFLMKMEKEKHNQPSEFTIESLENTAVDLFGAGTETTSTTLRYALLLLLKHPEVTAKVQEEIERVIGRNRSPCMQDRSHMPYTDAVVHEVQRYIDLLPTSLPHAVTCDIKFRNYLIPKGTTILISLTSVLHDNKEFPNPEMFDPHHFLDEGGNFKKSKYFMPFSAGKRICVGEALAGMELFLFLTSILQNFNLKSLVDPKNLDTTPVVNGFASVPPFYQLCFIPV
How it was run: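 Enzyme-substrate mix preincubated with compound 10 min at room temperature; reaction started with NADPH regeneration solution, 1 h 37C. Luminescent luciferin product read after 20 min detection reagent.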

[9] = biological target: Cytochrome P450 1A2 (Homo sapiens) (UniProt P05177); assay: Cytochrome P450 Family 1 Subfamily A Member 2 (CYP1A2) small molecule antagonists: luciferase reporter qHTS assay (AID 1671199); note: nearly all actives have a fitted effect of over 50% in size; note: potency is the fitted concentration of half-maximal effect
Chain of Cytochrome P450 1A2 (Homo sapiens) (P05177 whole entry, looked up): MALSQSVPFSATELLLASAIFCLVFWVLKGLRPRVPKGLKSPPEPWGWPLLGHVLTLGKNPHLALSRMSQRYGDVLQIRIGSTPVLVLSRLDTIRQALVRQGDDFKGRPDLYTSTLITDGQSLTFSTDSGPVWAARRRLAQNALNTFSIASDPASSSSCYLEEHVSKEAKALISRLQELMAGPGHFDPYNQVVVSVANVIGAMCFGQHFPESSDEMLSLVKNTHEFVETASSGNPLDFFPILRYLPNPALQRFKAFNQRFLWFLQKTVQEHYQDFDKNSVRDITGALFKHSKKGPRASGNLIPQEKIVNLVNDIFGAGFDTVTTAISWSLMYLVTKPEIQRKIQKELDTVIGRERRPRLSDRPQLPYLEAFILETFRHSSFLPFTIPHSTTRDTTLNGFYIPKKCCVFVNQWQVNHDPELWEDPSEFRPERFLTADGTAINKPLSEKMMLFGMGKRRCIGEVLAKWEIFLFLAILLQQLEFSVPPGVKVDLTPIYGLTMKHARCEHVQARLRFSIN
How it was run: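 Quantitative high-throughput format using the P450-Glo CYP1A2 system. Reaction initiated by NADPH regeneration solution, 1 h at room temperature, then stopped with detection reagent; luminescence measured 20 min later.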

[10] = biological target: Voltage-gated inwardly rectifying potassium channel KCNH2 (Homo sapiens) (UniProt Q12809); assay: Human Ether-a-go-go-Related Gene (hERG) channel small molecule antagonists: fluorescence cell-based qHTS assay (AID 1671200);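 note: hERG-expressing U2OS cells given a thallium stimulus after FluxOR II dye loading; series mostly up to about 77 µM; nearly all actives have a fitted effect of over 50% in size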
Chain of Voltage-gated inwardly rectifying potassium channel KCNH2 (Homo sapiens) (Q12809 whole entry, looked up): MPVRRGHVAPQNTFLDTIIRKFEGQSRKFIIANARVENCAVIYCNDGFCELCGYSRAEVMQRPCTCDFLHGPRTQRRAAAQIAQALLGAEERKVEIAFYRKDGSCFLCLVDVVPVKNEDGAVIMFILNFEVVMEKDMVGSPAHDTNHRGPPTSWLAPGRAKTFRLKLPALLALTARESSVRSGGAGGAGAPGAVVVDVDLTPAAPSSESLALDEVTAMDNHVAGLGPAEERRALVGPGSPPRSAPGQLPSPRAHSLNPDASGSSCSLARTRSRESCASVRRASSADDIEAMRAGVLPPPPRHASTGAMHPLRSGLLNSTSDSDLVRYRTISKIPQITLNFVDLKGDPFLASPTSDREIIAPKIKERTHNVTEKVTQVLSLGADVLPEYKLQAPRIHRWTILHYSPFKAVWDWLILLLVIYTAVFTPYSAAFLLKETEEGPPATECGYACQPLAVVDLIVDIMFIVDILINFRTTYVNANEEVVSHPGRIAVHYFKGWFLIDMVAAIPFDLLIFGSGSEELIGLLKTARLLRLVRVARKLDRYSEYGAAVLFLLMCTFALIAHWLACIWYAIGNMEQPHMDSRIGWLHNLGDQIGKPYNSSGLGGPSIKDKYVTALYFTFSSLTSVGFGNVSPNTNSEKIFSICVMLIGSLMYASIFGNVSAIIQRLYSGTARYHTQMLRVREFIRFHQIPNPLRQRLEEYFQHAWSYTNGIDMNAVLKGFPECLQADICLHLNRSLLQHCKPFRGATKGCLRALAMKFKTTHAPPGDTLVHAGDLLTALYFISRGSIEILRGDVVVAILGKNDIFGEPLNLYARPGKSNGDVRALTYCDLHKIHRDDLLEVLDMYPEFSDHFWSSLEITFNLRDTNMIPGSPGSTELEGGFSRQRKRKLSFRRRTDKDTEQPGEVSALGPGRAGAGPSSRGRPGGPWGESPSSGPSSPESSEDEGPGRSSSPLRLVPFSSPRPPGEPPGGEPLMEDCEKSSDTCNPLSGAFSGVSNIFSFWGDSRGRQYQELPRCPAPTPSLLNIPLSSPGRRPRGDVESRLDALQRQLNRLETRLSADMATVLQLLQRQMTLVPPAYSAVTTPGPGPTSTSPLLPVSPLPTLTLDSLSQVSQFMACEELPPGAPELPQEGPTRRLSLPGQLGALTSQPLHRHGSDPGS
How it was run: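 Fluorescence at 540 nm emission (480 nm excitation) was recorded kinetically for 2 min at 1-second intervals once the thallium-containing stimulus reached cells previously loaded with FluxOR II dye.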

[11] = biological target: Cytochrome P450 3A4 (Homo sapiens) (UniProt P08684); assay: Cytochrome P450 Family 3 Subfamily A Member 4 (CYP3A4) small molecule antagonists: luciferase reporter qHTS assay (AID 1671201); note: nearly all actives have a fitted effect of over 50% in size; note: potency is the fitted concentration of half-maximal effect
Chain of Cytochrome P450 3A4 (Homo sapiens) (P08684 whole entry, looked up): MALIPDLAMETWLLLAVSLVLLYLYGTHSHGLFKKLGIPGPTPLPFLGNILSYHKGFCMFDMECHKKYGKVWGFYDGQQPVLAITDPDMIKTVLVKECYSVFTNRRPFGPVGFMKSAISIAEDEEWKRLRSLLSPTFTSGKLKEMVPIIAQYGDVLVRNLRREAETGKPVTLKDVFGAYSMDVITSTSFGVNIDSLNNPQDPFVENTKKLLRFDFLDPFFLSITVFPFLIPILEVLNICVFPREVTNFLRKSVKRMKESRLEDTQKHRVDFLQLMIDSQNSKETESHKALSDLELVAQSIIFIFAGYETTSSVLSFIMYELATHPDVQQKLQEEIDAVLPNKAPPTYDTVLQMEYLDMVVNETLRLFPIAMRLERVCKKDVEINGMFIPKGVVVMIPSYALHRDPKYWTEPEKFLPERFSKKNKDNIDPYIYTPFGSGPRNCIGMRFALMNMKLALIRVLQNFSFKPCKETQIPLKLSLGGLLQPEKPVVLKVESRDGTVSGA
How it was run: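 qHTS, 1536-well. CYP3A4 + proluciferin substrate, cpd 10 min RT → NADPH regen 1 h RT → detection reagent 20 min → luminescence (RLU). Ketoconazole positive control.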

[12] = biological target: Nuclear receptor subfamily 1 group I member 2 (Rattus norvegicus) (UniProt Q9R1A7); assay: Rat pregnane X receptor (rPXR) activation by small molecules, qHTS assay (AID 1346983); conditions: rPXR luciferase reporter cells, One-Glo luminescence, 24 h; max activation: stronger effect = higher value; note: nearly all actives have a fitted effect of over 20% in size; note: potency is the fitted concentration of half-maximal effect
Chain of Nuclear receptor subfamily 1 group I member 2 (Rattus norvegicus) (Q9R1A7 whole entry, looked up): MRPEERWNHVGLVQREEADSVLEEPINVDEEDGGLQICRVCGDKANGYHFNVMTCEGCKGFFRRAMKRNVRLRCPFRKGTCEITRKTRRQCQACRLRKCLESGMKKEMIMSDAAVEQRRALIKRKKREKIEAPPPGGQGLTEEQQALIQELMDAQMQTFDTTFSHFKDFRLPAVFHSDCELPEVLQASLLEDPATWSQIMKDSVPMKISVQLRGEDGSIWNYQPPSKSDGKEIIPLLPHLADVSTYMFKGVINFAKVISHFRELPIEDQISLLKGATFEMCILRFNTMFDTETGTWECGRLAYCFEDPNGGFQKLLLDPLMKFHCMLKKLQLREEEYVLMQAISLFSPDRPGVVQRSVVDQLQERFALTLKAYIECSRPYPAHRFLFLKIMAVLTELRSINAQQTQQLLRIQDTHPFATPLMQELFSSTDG
How it was run: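 Luminescent readout (One-Glo luciferase, 30 min room temperature) followed 24 hr compound treatment at 37 C of rPXR cells plated 2,000 per well and preincubated 5hr; qHTS format with compounds delivered in DMSO.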

[13] = biological target: Nuclear receptor subfamily 1 group I member 2 (Homo sapiens) (UniProt O75469); assay: CYP3A4 induction through human pregnane X receptor (PXR) by small molecules, qHTS assay (AID 1346984); note: nearly all actives have a fitted effect of over 40% in size
How it was run: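 Human PXR activation is tracked via CYP3A4 promoter-luciferase in DPX-2 (HepG2) cells. Compounds treat cells for 24hr at 37C, and luminescence is read after One-Glo.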

[14] = biological target: Nuclear receptor subfamily 1 group I member 2 (Homo sapiens) (UniProt O75469); assay: Human pregnane X receptor (PXR) activation by small molecules, qHTS assay (AID 1346985); note: nearly all actives have a fitted effect of over 40% in size
How it was run: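 DPX-2 cells (HepG2 co-transfected with a PXR response element and a CYP3A4-promoter luciferase construct) were seeded at 2,000 per well, rested 5 hr at 37C, then exposed to DMSO-dissolved compounds for 24 hr. Activation was read as luciferase luminescence.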

| Compound | Potency [1] | Potency [2] | outcome [3] | Potency [4] | Potency [5] | Potency [6] | Potency [7] | Potency [8] | Potency [9] | Potency [10] | Potency [11] | max activation [12] | Potency [13] | Potency [14] | Potency [12] |
| --- | --- | --- | --- | --- | --- | --- | --- | --- | --- | --- | --- | --- | --- | --- | --- |
| C=CC(=O)NC(C)(C)CS(=O)(=O)O | inactive | inactive | inactive | inactive | inactive | 49.2 µM (active) and inactive | inactive | inactive | inactive | inactive | inactive | – | – | – | – |
| C[C@]12C[C@H](O)[C@H]3[C@@H](CCC4=CC(=O)CC[C@@]43C)[C@@H]1CC[C@@H]2C(=O)CO | inactive | inactive | inactive | inactive | 8.65 µM (active) and 38.6 µM (active) | inactive | – | – | – | inactive | inactive | -5.48% (inactive) | inactive | inactive | – |
| CCn1cc(C(=O)O)c(=O)c2ccc(C)nc21 | inactive | inactive | inactive | inactive | inactive | inactive | – | – | inactive | – | inactive | – | – | – | – |
| CCCCOCCOCCSC#N | inactive | inactive | inactive | inactive | 32.3 µM (active) and 26.8 µM (active) | inactive | 8.4 µM (active) and inactive | inactive | 6.67 µM (active) and 11.1 µM (active) | – | inactive | – | – | – | – |
| N[C@@H](Cc1c[nH]c2ccccc12)C(=O)O | inactive | inactive | inactive | inactive | inactive | 35.6 µM (active) and inactive | 31.8 µM (active) and inactive | 71.1 µM (active) | – | inactive | inactive | – | – | – | – |
| CC(=O)CCC(C)C | inactive | inactive | inactive | inactive | inactive | inactive | inactive | inactive | – | – | inactive | – | – | – | – |
| C#C[C@]1(O)CC[C@H]2[C@@H]3CCc4cc(O)ccc4[C@H]3CC[C@@]21C | 21.5 µM (active) and inactive | 54.1 µM (active) and 54.5 µM (active) | inactive | inactive | – | inactive | 7.05 µM (active) and 10 µM (active) and 13.8 µM (active) | – | inactive and 17.4 µM (active) | inactive | – | 10.3% (inactive) | – | – | – |
| OCCCc1ccccc1 | inactive | inactive | inactive | inactive | inactive | inactive | 31.7 µM (active) and inactive | inactive | 35.6 µM (active) | – | inactive | – | – | – | – |
| C[C@]12CC[C@@H]3c4ccc(O)cc4CC[C@H]3[C@@H]1CCC2=O | inactive | inactive | inactive | inactive | – | – | – | – | – | inactive | – | – | – | – | – |
| CC(=O)Oc1ccccc1C(=O)O | inactive | inactive | inactive | inactive | inactive | inactive | 79.2 µM (active) and inactive | inactive | inactive and 24.5 µM (active) | – | inactive | – | – | – | – |
| COC1=CC(=O)C[C@@H](C)[C@]12Oc1c(Cl)c(OC)cc(OC)c1C2=O | 24.1 µM (active) and 61.1 µM (active) | inactive | inactive | inactive | – | inactive | 70.4 µM (active) and inactive | 44.8 µM (active) and inactive | inactive | – | – | – | – | – | 28.2 µM (active) |
| C=CCOC(=O)CC(C)C | inactive | inactive | inactive | inactive | inactive | inactive | inactive | inactive | inactive | – | inactive | – | – | – | – |
| C=C(C)OC(C)=O | inactive | inactive | inactive | inactive | inactive | 13 µM (active) and inactive | inactive | inactive | inactive | – | inactive | – | – | – | – |
| O=[N+]([O-])c1ccc(O)cc1 | inactive | 56.6 µM (active) and 54.5 µM (active) and 48.6 µM (active) | inactive | 56.6 µM (active) and 61.1 µM (active) and 54.5 µM (active) | inactive | inactive | 33 µM (active) | inactive | 20.8 µM (active) and inactive | – | 5.86 µM (active) and inactive | – | – | – | – |
| COCC(C)N (stereo unspecified) | inactive | inactive | inactive | inactive | inactive | inactive | inactive | inactive | 44.8 µM (active) | – | inactive | – | – | – | – |
| O=C(O)Cc1cccc2ccccc12 | inactive | – | inactive | inactive | inactive | inactive and 6.33 µM (active) | inactive | inactive | 33.5 µM (active) and 43.5 µM (active) | – | inactive | -6.88% (inactive) | inactive | inactive | – |
| C[C@]12C=CC(=O)C=C1CC[C@@H]1[C@@H]2C(=O)C[C@@]2(C)[C@H]1CC[C@]2(O)C(=O)CO | inactive | – | inactive | inactive | – | – | – | – | – | – | – | – | – | – | – |
| Cc1cccc(C)c1O | inactive | inactive | inactive | inactive | inactive | inactive | 72.1 µM (active) and inactive | – | 36.1 µM (active) | – | inactive | – | – | – | – |
| NC(=O)NO | inactive | inactive | inactive | inactive | – | – | – | – | – | inactive | – | – | – | – | – |
| NC(=O)OCC(COC(N)=O)c1ccccc1 | inactive | inactive | inactive | inactive | inactive | inactive | inactive and 34.7 µM (active) | inactive | inactive | – | inactive | – | – | – | – |

Source: PubChem BioAssay (Tox21)
